Source: PubChem (National Center for Advancing Translational Sciences (NCATS))
Rows were chosen to be rich in hits. Some 18% of all compounds tested hit in one or more screens of this group.
RORgamma inh = qHTS for inhibitors of ROR gamma transcriptional activity; 310,000 tested, 5.4% active; Nuclear receptor ROR-gamma (Mus musculus), P51450; Potency, µM (titrated, usually from 53.6 µM), without a hit: at the top dose activity change, negative = inhibition, actives largely listed as inhibitors; Drosophila S2 Gal4-RORgamma UAS-luciferase reporter, 20 h; note: potency is the fitted concentration of half-maximal effect; nearly all actives have a fitted effect of over 60% in size
Target sequence (P51450 whole entry, looked up, the tested form may be a part): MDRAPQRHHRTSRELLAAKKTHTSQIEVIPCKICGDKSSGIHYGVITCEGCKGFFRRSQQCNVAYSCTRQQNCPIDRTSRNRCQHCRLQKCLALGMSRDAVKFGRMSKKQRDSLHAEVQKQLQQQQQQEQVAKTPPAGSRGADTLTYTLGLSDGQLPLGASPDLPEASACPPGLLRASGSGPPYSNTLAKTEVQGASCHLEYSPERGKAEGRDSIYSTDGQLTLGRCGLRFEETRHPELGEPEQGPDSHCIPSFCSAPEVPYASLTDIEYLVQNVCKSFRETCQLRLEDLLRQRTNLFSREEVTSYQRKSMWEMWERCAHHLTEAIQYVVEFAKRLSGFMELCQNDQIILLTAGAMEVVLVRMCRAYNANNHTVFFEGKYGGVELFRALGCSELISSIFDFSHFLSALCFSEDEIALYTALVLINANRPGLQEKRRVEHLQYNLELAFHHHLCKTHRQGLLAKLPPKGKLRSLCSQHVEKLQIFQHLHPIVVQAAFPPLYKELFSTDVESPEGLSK
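Stable Schneider cell line, Gal4 DNA-binding domain fused to ROR gamma, UAS-luciferase. Cmpd 1 hr RT → CuSO4 700 uM final → 20 hr RT → luciferase reagent 10 min → luminescence.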
DT40 TDP1 CPT = qHTS for Inhibitors of human tyrosyl-DNA phosphodiesterase 1 (TDP1): qHTS in cells in presence of CPT; chicken DT40 Tdp1-/-;hTDP1 cells + 20 nM CPT, ATP luminescence, 48 h; 420,000 tested, 12% active; Potency, µM (highest dose often 46.2 µM), for the others: at the top dose activity change, negative = growth inhibition, usual class: inhibitors; note: potency is the fitted concentration of half-maximal effect; nearly all actives have a fitted effect of over 55% in size
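Cell growth measured by CellTiter-Glo luminescence after a minimum 48 h, 37 C compound exposure with 20 nM CPT in Tdp1-knockout DT40 cells stably expressing hTDP1, seeded 400/well; qHTS titration format.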
TDP1 cell noCPT = qHTS for Inhibitors of human tyrosyl-DNA phosphodiesterase 1 (TDP1): qHTS in cells in absence of CPT; DT40 Tdp1-/- hTDP1 cells, no CPT, ATP luminescence, 48 h; Potency, µM (series often up to 46.2 µM), for the others: top-dose activity change, negative = growth inhibition, usual class: inhibitors; 420,000 tested, 15% active; AID 686978, 2013; note: potency is the fitted concentration of half-maximal effect; nearly all actives have a fitted effect of over 55% in size
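Camptothecin absent (DMSO only). Human TDP1-complemented DT40 knockout cells, 400 cells/well, 37 °C for minimum 48 hr; ATP measured via CellTiter-Glo, 30 min dark incubation, luminescence.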
VP16 counter = VP16 counterscreen qHTS for inhibitors of ROR gamma transcriptional activity. Drosophila S2 Gal4-VP16 UAS-luciferase, luminescence, 20 h. Potency, µM (titrated, usually from 53.6 µM), for inactives: at the highest dose activity, negative = inhibition, actives largely listed as inhibitors. 310,000 tested, 3.5% active. AID 2546, 2010;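 note: Gal4-VP16 expression switched on by copper sulfate through the metallothionein promoter; potency is the fitted concentration of half-maximal effect; nearly all actives have a fitted effect of over 50% in size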
LDHA inh = qHTS assay for inhibitors of human lactate dehydrogenase. purified LDHA, NADH/diaphorase-resazurin fluorescence; stronger effect = lower value. activity change, % (values are at about 110 or 230 µM). L-lactate dehydrogenase A chain (Homo sapiens), P00338. AID 1347041, 2019. 480,000 tested, 0.15% active; in the data active = activity change below about -30%; inconclusive = mostly about -25% to -30%;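 note: plate controls were DMSO wells for no effect and wells without enzyme for full effect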
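Human LDH5 (2 nM) was incubated with 0.06 mM NADH and 0.2 mM pyruvate for 5 min at room temperature in Tris pH 7.4. Remaining NADH was coupled through diaphorase/resazurin, and resorufin fluorescence was read at 0 and 20 min.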
IL-1B inflam inh = qHTS for Inhibitors of Inflammasome Signaling: IL-1-beta AlphaLISA Primary Screen; AID 743279, 2014; THP-1 LPS/ATP IL-1B secretion, AlphaLISA, 16 h; stronger effect = lower value; activity change, % at 57.5 µM; 360,000 tested, 4.7% active; in the data active = activity change below about -50%; inconclusive = mostly about -30% to -49%
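Secreted IL-1B measured by AlphaLISA bead assay after 16 h compound exposure of THP-1 cells; compounds (final up to 57.5 uM) added 1 h before LPS (250 ng/mL) and ATP (1.25 mM) stimulation; lower signal means less secretion.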
Active calls of the source: *; [ ] = remark or other dose. Unless noted, calls come from the whole dose curve; as a rule, active = well fitted curve in the direction sought with a large enough effect; inconclusive = small, poorly fitted or top-dose-only effect, or another doubt; inactive = no such curve, though single readings can be large; an effect the other way counts as inactive or inconclusive. Unless noted, % is set by controls: 0 for no effect and ±100 for the full control effect.

`Cc1ccc(SCCNC(=O)CC2C=CCC2)cc1C` (stereo not given) gave LDHA inh -1.
CCCCNc1nc2c(c(=O)n(Cc3ccc(Br)cc3)c(=O)n2C)n1C was read as LDHA inh 0.
Screening O=S1(=O)N[C@@H](Cc2ccccc2)COc2cc(N3CCN(Cc4ccccc4F)CC3)ccc21 returned DT40 TDP1 CPT -30%, TDP1 cell noCPT 21µM*, LDHA inh -3 and IL-1B inflam inh -13.
O=P(c1ccccc1)(c1ccccc1)c1cc(Br)cc(Br)c1OCCO was read as RORgamma inh -13%, DT40 TDP1 CPT -4%, TDP1 cell noCPT inconclusive, VP16 counter 4%, LDHA inh -14 and IL-1B inflam inh -56*.
`Cc1ccc(OCC(=O)Nc2sc3c(c2C#N)CC(C)(C)NC3(C)C)cc1` gave RORgamma inh -1%, DT40 TDP1 CPT inconclusive, TDP1 cell noCPT inconclusive, VP16 counter 5%, LDHA inh -6 and IL-1B inflam inh -11.
`O=C(c1cc2sccc2n1Cc1ccc(F)cc1)N1CCN(c2nc3ccccc3s2)CC1` gave RORgamma inh inconclusive, DT40 TDP1 CPT 13µM*, TDP1 cell noCPT 21µM*, VP16 counter 11µM*, LDHA inh -2 and IL-1B inflam inh 0.
`O=C(Cc1csc(-c2ccc(Cl)cc2)n1)Nc1cccc(S(=O)(=O)NC2=NCCC2)c1` gave DT40 TDP1 CPT -7%, TDP1 cell noCPT -14%, LDHA inh 5 and IL-1B inflam inh -52*.
`BrC(=C\c1ccccc1)/C=N/Nc1nc(N2CCOCC2)nc(N2CCOCC2)n1` gave RORgamma inh -24%, DT40 TDP1 CPT 2.3µM*, TDP1 cell noCPT 13µM*, VP16 counter inconclusive, LDHA inh -2 and IL-1B inflam inh -129*.
`CC(C)(C)c1ccccc1NC(=O)c1ccc(F)cc1F` gave LDHA inh 2.
Screening Cc1cccc(C(C)C)c1NC(=O)COc1ccc(C(=O)Nn2c(C)ccc2C)cc1 returned LDHA inh -7.
For CCN(CC)S(=O)(=O)c1ccc(NC(=O)CN(c2ccccc2)S(C)(=O)=O)cc1 the results were LDHA inh 0.
Screening CN(CCCNC(=O)c1nc2ccccc2c(=O)[nH]1)C(=O)c1ccccc1 returned LDHA inh -1.
CC1(C)CC(=O)C2=C(C1)Nc1[nH]n(-c3ccccc3)c(=O)c1C2c1ccc(Br)cc1 (stereo not given) was read as LDHA inh 3.
For CCc1ccc(NC(=O)C/C(C)=N/NC(=O)COc2ccccc2C)cc1 the results were RORgamma inh -32%, DT40 TDP1 CPT -28%, TDP1 cell noCPT -26%, VP16 counter 16%, LDHA inh -6 and IL-1B inflam inh 11.
Screening CCC1CN(C(=O)Nc2cccc3c2CCCC3)c2ccccc2O1 (stereo not given) returned DT40 TDP1 CPT inconclusive, TDP1 cell noCPT 16µM* and LDHA inh 8.
Screening CCc1ccc(C(=O)OCC(=O)NC(=O)NC(C)C)cc1 returned LDHA inh 4.
For O=c1[nH]c(CN(CCc2ccccc2)S(=O)(=O)c2ccc(Cl)cc2)nc2ccccc12 the results were RORgamma inh 4.5µM*, DT40 TDP1 CPT -4%, TDP1 cell noCPT inconclusive, VP16 counter 6.3µM*, LDHA inh -2 and IL-1B inflam inh 14.
Screening CC(=O)Nc1ccc(NC(=O)c2ccc(C)cc2Cl)cc1 returned LDHA inh 3.
`Cc1ccc(-c2cnc(CCC(=O)N3CC(C(=O)N(C)C)Oc4ccccc43)o2)cc1C` (stereo not given) gave LDHA inh 35.
For CCOC(=O)c1[nH]c(C)c(CCC(=O)Nc2c(C)cc(C)cc2C)c1C the results were DT40 TDP1 CPT inconclusive, TDP1 cell noCPT 21µM* and LDHA inh -6.
For Cc1ccc(Cl)cc1NC(=O)c1cnc(N2CCCCC2)c2ccccc12 the results were DT40 TDP1 CPT 18µM*, TDP1 cell noCPT 13µM* and LDHA inh 0.
Screening Cc1ccc(NC(=S)NCCC(c2ccccc2)c2ccccc2)c(C)c1 returned RORgamma inh 3.5µM*, DT40 TDP1 CPT 23µM*, TDP1 cell noCPT 16µM*, VP16 counter -9%[0.365 µM], LDHA inh -8 and IL-1B inflam inh -4.
COc1ccc(N2CCN(Cc3cc(=O)oc4cc(-c5ccccc5)c(O)cc34)CC2)cc1 was read as RORgamma inh -1%, DT40 TDP1 CPT 5.8µM*, TDP1 cell noCPT 6.5µM*, VP16 counter inconclusive, LDHA inh 1 and IL-1B inflam inh 0.
Screening CCc1ccc(-c2cc(N)n(-c3ccccc3)n2)cc1 returned RORgamma inh -4%, DT40 TDP1 CPT -18%, TDP1 cell noCPT 0%, VP16 counter -14%, LDHA inh 0 and IL-1B inflam inh -22.
Screening COc1ccc(S(=O)(=O)N(C)C[C@H]2Oc3ccc(NS(=O)(=O)c4ccccc4)cc3CC(=O)N([C@H](C)CO)C[C@@H]2C)cc1 returned DT40 TDP1 CPT inconclusive, TDP1 cell noCPT inconclusive, LDHA inh 1 and IL-1B inflam inh -2.
`Cc1c(C(=O)N2CCOC(C)C2)cnn1-c1ccccc1F` (stereo not given) gave LDHA inh 1.
Screening Cc1ccc([N+](=O)[O-])cc1S(=O)(=O)N(C(=O)c1ccncc1)c1ccc2oc3c(c2c1)CCCC3 returned RORgamma inh -25%, DT40 TDP1 CPT -15%, TDP1 cell noCPT -11%, VP16 counter -9%, LDHA inh -6 and IL-1B inflam inh -1.
Screening Cc1ccc(S(=O)(=O)N(C)c2ccc3sc(C)nc3c2)cc1 returned RORgamma inh 0%, DT40 TDP1 CPT inconclusive, TDP1 cell noCPT 23µM*, VP16 counter -11%, LDHA inh -1 and IL-1B inflam inh 27.
Screening COc1ccc(C2CCCN2C(=S)Nc2cccc(C)c2)cc1OC (stereo not given) returned RORgamma inh inconclusive, DT40 TDP1 CPT inconclusive, TDP1 cell noCPT inconclusive, VP16 counter -14%, LDHA inh 1 and IL-1B inflam inh -24.
